Bounds are passed on as bounds.
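Note: kd values determined as follow-up on hits from a single-replicate KINOMEscan panel screen.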

The test system of one experiment is AURKA.
As usually defined, the Kd is the concentration at which binding is half-saturated. High values mean weaker binding, low ones tighter binding. `COc1cc(Nc2nccc(N3CCC(NC(=O)Nc4cc(C)ccc4C)C3)n2)cc(OC)c1OC` (stereo not shown) [GSK1379762] yielded a dissociation constant Kd of 1100 nM.
In the case of `Clc1cc(Cl)cc(Nc2ccnc(Nc3cc(Cl)cc(Cl)c3)n2)c1` [GSK175726], the Kd is more than 10000 nM.
For the compound `Fc1cc(Cl)ccc1Nc1ccnc2cc(-c3ccc(CN4CCCCC4)o3)ccc12` [GW560116], the dissociation constant (Kd) was more than 10000 nM.
On the same count and under the same terms, next, `Nc1ncnc2[nH]c(-c3ccccc3)nc12` [AH5015]: more than 10000 nM.
Still for that read-out and setting: then `C[C@@H]1CCCCN1c1cc(-c2ccc3c(N)n[nH]c3c2)nc(N)n1` [GSK2258759], with more than 10000 nM; and `COc1ccccc1CNC(=O)c1cc(C(=O)c2ccccc2C)c[nH]1` [GSK364507], with more than 10000 nM.
Same read-out and setting: then `COc1cc2ncnc(Nc3ccc4nc(-c5ccccc5)[nH]c4c3)c2cc1OC.Cl` [GW282450], with 2300 nM.

Another experiment has as its system AURKB.
Compound `COc1cc(Nc2nccc(N3CCC(NC(=O)Nc4cc(C)ccc4C)C3)n2)cc(OC)c1OC` (stereo not shown) [GSK1379762] had a Kd of 240 nM.
`Cc1ccc(C(=O)Nc2ccc(Nc3ccnc4cc(-c5ccccn5)ccc34)cc2O)cc1.Cl` [GW440146] came in with a Kd of 290 nM.
The compound `COc1ccc(CNC(=O)NC2CCN(c3ccnc(Nc4cc(OC)c(OC)c(OC)c4)n3)C2)cc1` (stereo not shown) [GSK1379748] had a Kd of 330 nM.
`O=C(Nc1ccc2c(c1)OCO2)NC1CCN(c2ccnc(Nc3ccc(F)cc3)n2)C1` (stereo not shown) [GSK1379724] returned a Kd of 6900 nM.
Compound `Cn1ccc2ncnc(Oc3ccc(NC(=O)Nc4ccccc4)cc3)c21` displayed a dissociation constant (Kd) of 110 nM.
On the same count and under the same terms, next, `Cn1ccc2ncnc(Oc3ccc(Nc4nc5ccccc5[nH]4)cc3)c21`: 59 nM.
Same read-out and setting: then `Cn1cncc1-c1ccc2ncnc(Nc3ccc(OCc4ccccc4)cc3)c2c1` [GW320571], with more than 10000 nM.

The next experiment concerns AURKC.
For the compound `COc1cc(Nc2nccc(N3CCC(NC(=O)Nc4cc(C)ccc4C)C3)n2)cc(OC)c1OC` (stereo not shown) [GSK1379762], the Kd came out at 200 nM.
`COc1cc2ncn(-c3cc(OCC4CCCO4)c(C(N)=O)s3)c2cc1OC` (stereo not shown) [GSK204607]: the dissociation constant Kd is more than 10000 nM.
In turn, `Cc1ccc(C(=O)Nc2ccc(Nc3ccnc4cc(-c5ccccn5)ccc34)cc2O)cc1.Cl` [GW440146] had a dissociation constant Kd of 500 nM.
Consider `Cn1ccc2ncnc(Oc3ccc(NC(=O)Nc4ccccc4)cc3)c21`, for which the Kd worked out at 110 nM.
On the same count and under the same terms, next, `COc1cccc(-c2cc(-c3c[nH]nc3-c3ccccn3)ccn2)c1` [GW680338]: more than 10000 nM.

(Values after paper PMC5540273 (PLoS ONE, 2017).)
